Assay results reported in PubChem BioAssay (EPA / NIEHS).
“And” between values parts separate entries of the source, which are not always exact repeats. Equal entries are not always repeated. The source holds several records for some structures; these can differ, active in one and inactive in another. The source made the active and inactive calls. Rule for the calls: active = hit-call score of the fitted dose curve at least 0.9, where 1 is the maximum; inactive = score below 0.9.

Test: BSK_3C_Proliferation: Cell Proliferation Assessment in the BioMAP Diversity Plus: 3C Assay (AID 2283006);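 for AC50: potency may reflect either rise or fall in cell number versus DMSO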
Conditions: primary human endothelial cells (HUVEC)
Protocol: BSK_3C is a cell-based, multiplexed-readout assay that uses umbilical vein endothelium, a human vascular primary cell, with measurements taken at 24 hours after chemical dosing in a 96-well plate.BSK_3C_Proliferation is an assay component measured in the BSK_3C assay. It measures 0.1% sulforhodamine related to cell proliferation using Sulforhodamine staining technology.Data from the assay component BSK_3C_Proliferation was analyzed into 1 assay endpoint. This assay endpoint, BSK_3C_Proliferation, was analyzed with bidirectional fitting relative to DMSO as the negative control and baseline of activity. Using a type of viability reporter, measures of total protein for gain or loss-of-signal activity can be used to understand the viability at the cellular-level. Furthermore, this assay endpoint can be referred to as a secondary readout, because this assay has produced multiple assay endpoints where this one serves a viability function. To generalize the intended target to other relatable targets, this assay endpoint is annotated to the cell cycle intended target family, where the subfamily is proliferation.
The levels of cell surface (or secreted, indicated by the prefix "s") biomarker endpoints were measured by ELISA. Overt cytotoxicity to cells in confluent adherent cultures (all systems other than the BT system) was assessed by measuring total protein levels using sulforhodamine B (SRB) staining in parallel cultures at the time of biomarker measurements, indicated as SRB endpoints. For proliferation assays for adherent cell types, individual cell types are cultured at sub-confluence and relative cell numbers quantified by SRB staining at time points optimized for each system (48 h: 3C and CASM3C systems; 72 h: BT and HDF3CGF systems; 96 h: SAg system). SRB was performed by staining cells with 0.1% SRB after fixation with 10% TCA and reading wells at 560 nm.Viability and proliferation of PBMC (T cells) was quantified by Alamar Blue reduction for the SAg and BT systems. For PBMC viability (referred to as PBMC Cytotoxicity within the assay endpoint names), cells were plated (75,000/well in a 96-well plate) and then chemical samples added for 1 h before addition of activators, SEB and TSST-1 (20 ng/mL final concentration each). Cells were incubated for 90 h. Then, Alamar Blue (20 uL/well) (Invitrogen, Cat DAL1100) was added for 6 h, and the plates were read with a fluorescence microplate reader at 546/580 nm (excitation/emission). For PBMC proliferation, cells were plated and activated as above but incubated for only 16 h prior to addition of Alamar Blue. Plates were read after 6 h.

SMILES	outcome	AC50
COc1cc(Cl)c(OC)cc1N	inactive	–
CC(CN=Cc1ccccc1O)N=Cc1ccccc1O (stereo not given)	inactive	3.97 µM (active)
CCCCCCC(CO)CCCC (stereo not given)	–	37.6 µM (active) and 31.2 µM (active)
COc1ccc(OC)c(N=Nc2c(O)ccc3ccccc23)c1	–	12.6 µM (active)
CCCCCC(C=O)=Cc1ccccc1	–	30.8 µM (active)
C=C(C)[C@H]1CC=C(C)C(=O)C1	inactive	–
C=C(C)C(=O)OCCOCCOCCOC(=O)C(=C)C	inactive	–
COc1ccc(CCN2CCC(Nc3nc4ccccc4n3Cc3ccc(F)cc3)CC2)cc1	–	6.51 µM (active)
CC=Cc1ccc(OCC)c(O)c1	inactive	–
CC(C)(N=C=O)c1cccc(C(C)(C)N=C=O)c1	inactive	–
CC1(C)C2=CCCC(C)(C)[C@]23CC[C@H]1C3	–	31.7 µM (active)
C=C(C)C(=O)OCC(CC)(COC(=O)C(=C)C)COC(=O)C(=C)C	–	13.9 µM (active)
IC(I)I	inactive	–
CC(C)(C)CC(C)(C)c1ccc(OCCOCC[N+](C)(C)Cc2ccccc2)cc1	–	7.08 µM (active)
CC1(C)CCC[C@]2(C)[C@H]3CCO[C@]3(C)CC[C@@H]12	–	32.6 µM (active) and 33.6 µM (active)
c1ccc2cc(Nc3ccc(Nc4ccc5ccccc5c4)cc3)ccc2c1	inactive	–
CCCCN(CCCC)C(=O)N(CCCC)CCCC	–	4.03 µM (active)
O=C1c2ccccc2C(=O)c2c(O)ccc(O)c21	–	2.95 µM (active)
Cc1cc(CCC(=O)OCCOCCOCCOC(=O)CCc2cc(C)c(O)c(C(C)(C)C)c2)cc(C(C)(C)C)c1O	inactive	–
C=C(C)C(=O)OCCOCCOCCOCCOC(=O)C(=C)C	inactive	–

SMILES	outcome	AC50
Clc1cc(Cl)c(-c2c(Cl)c(Cl)cc(Cl)c2Cl)cc1Cl	–	16.7 µM (active)
CS(=O)(=O)OCCCCOS(C)(=O)=O	inactive	–
CCC(C)c1cc([N+](=O)[O-])cc([N+](=O)[O-])c1OC(=O)OC(C)C (stereo not given)	–	5.44 µM (active)
Oc1c(Cl)cc(Cl)c(Cl)c1Cc1c(O)c(Cl)cc(Cl)c1Cl	–	2.22 µM (active)
c1ccc(Oc2ccccc2)cc1	–	31.2 µM (active)
O=CN1CCOCC1	inactive	–
CN(C)C(=O)Nc1ccc(Oc2ccc(Cl)cc2)cc1	inactive	–
O=C1OC2(c3ccccc31)c1ccc(O)c(Br)c1Oc1c2ccc(O)c1Br	–	9.61 µM (active)
CCCCCCCCCCCCCCCC(=O)OC/C=C(C)/C=C/C=C(C)/C=C/C1=C(C)CCCC1(C)C	–	4.06 µM (active)
CC(C=O)Cc1ccc(C(C)(C)C)cc1 (stereo not given)	–	30.9 µM (active)
CCOC(=O)C(C#N)=C(c1ccccc1)c1ccccc1	–	20 µM (active) and 8.88 µM (active)
CCCCOC(=O)CCCCCCCC(=O)OCCCC	inactive	–
CSCCC=O	inactive	–
CC(=O)C1(C)CC2=C(CCCC2(C)C)CC1C (stereo not given)	–	6.69 µM (active)
C1=CC2C3C=CC(C3)C2C1 (stereo not given)	inactive	–
O=C1OC[C@H](Cc2cccc(O)c2)[C@H]1Cc1cccc(O)c1	inactive	–
c1ccc(CCc2ccccc2)cc1	–	22.7 µM (active)
CC(=O)c1c(C)c([N+](=O)[O-])c(C(C)(C)C)c([N+](=O)[O-])c1C	inactive	–
CN(C)C(=S)SC(=S)N(C)C	–	19.9 µM (active)
